Reference: ChEMBL document CHEMBL4513216, “Probing the Open Global Health Chemical Diversity Library for Multistage-Active Starting Points for Next-Generation Antimalarials” (ACS Infect Dis, 2020)
Out of some 69,000 compounds screened, about 8,600 (12%) showed an effect of 50% or more. This excerpt belongs to a sample that is enriched for strong results.

What follows are molecules tested on Plasmodium berghei (assay: Screen against P. berghei liver stage (PbLuc), transformed with Luciferase, at 10uM). Conditions: tested at 10 uM.
Assay type: functional, HepG2

| SMILES | INHIBITION [%] |
| --- | --- |
| CN(C)C1CCN(C(=O)C2SCCc3ccccc32)CC1 (stereo unspecified) | 19.2 |
| CNC(=O)[C@H]1C[C@@H]2CN(S(=O)(=O)c3ccccc3)C[C@@H]2N1C | 30.1 |
| CC(C)n1c(=O)c2ccccc2n(CCCN(C)C)c1=O | 28.7 |
| CCc1nnc(CN2CCc3cnc(C)nc3C2)o1 | -36.6 |
| CNc1cc(C2CN(C(=O)c3cscn3)CCO2)nc(C)n1 (stereo unspecified) | 26.7 |
| O=C(CCN1CCCCO1)N1CC[C@H](O)[C@@H](O)C1 | 28.7 |
| CC(C)c1noc(CCCC(=O)NC2CCS(=O)(=O)C2)n1 (stereo unspecified) | -7.46 |
| CN1CC(=O)N(c2cnn(C)c2)CC12CCN(Cc1nccn1C)C2 (stereo unspecified) | 11.8 |
| CCc1ncc(C(=O)N2CCC(O)(CN3CCOCC3)C(C)(C)C2)cn1 (stereo unspecified) | 10.9 |
| NC(=O)C1CCN(C(=O)c2cccn2Cc2cccs2)CC1 | -12.1 |
| CC(C)[C@@H]1CN(Cc2ccsc2)C[C@H]1NS(=O)(=O)N(C)C | 50.1 |
| COc1ccc(CN(C)C2CSCCSC2)c2cccnc12 | 57.4 |
| CCCS(=O)(=O)N1C[C@@H]2C[C@H](C(=O)Nc3cccnc3)[C@H](C1)O2 | 34.6 |
| Cc1nc(CCNCc2c(C)nn(C)c2N2CCOCC2)cs1 | -1 |
| O=C(CCCN1CCCCC1)NC(C(=O)O)c1ccc(Cl)cc1 (stereo unspecified) | 6.11 |
| COC1CCN(C(=O)c2cc(-c3ccc(Cl)cc3)on2)CC1 | -55.6 |
| COc1ccc2cc(NC(=O)CCCNc3ncccn3)cnc2c1 | 46.1 |
| CCc1noc(CN2CCN(C(=O)c3ccccc3F)CC2)n1 | 43.3 |
| CC(C)(C)NC(=O)NC(=O)CN1C=Nc2ccccc2S1(=O)=O | 44.3 |

| SMILES | INHIBITION [%] |
| --- | --- |
| CNC(=O)C1CCN(c2ncc3c(n2)CCN3c2ccccc2)C1 (stereo unspecified) | -105 |
| CCC1CN(c2ncnc3nc[nH]c23)CCO1 (stereo unspecified) | -2.03 |
| CC(=O)N1CCC(c2cncc(N3CCOCC3)n2)CC1 | 41.5 |
| Cc1cnc(C)c(N2CCN(CCCc3ccncc3)CC2)n1 | 76 |
| O=C(c1cncc(NCC2COc3ccccc3C2)n1)N1CCOCC1 (stereo unspecified) | 3.13 |
| NCc1ccccc1Sc1ccc(O)cc1 | 39.4 |
| c1ccc2c(Cc3nnc([C@H]4CCN(CC5CC5)C4)o3)c[nH]c2c1 | 5.96 |
| CC(NC(=O)CSCC(N)=O)c1ccc(Oc2ccccc2)cc1 (stereo unspecified) | 1.86 |
| CCc1ccc(NC(=O)C2CCN(C(=O)COC)CC2)cc1 | 39.3 |
| O=S(=O)(c1ccccc1)N1C[C@@H]2COC[C@]2(COCC2CC2)C1 | 44.2 |
| Cc1nc(O)ccc1C(=O)NCc1ncccc1F | 12.6 |
| O=C(c1cccnc1)N1CCCC(c2ncncc2-c2ccncc2)C1 (stereo unspecified) | 44.8 |
| CCN1CC(O)CN(C(=O)c2cccc(C(F)(F)F)c2)CC1=O (stereo unspecified) | 5.58 |
| COc1cccc(C(NCc2ccc(SC)cc2)c2nccn2C)c1 (stereo unspecified) | 51.2 |
| O=C(CCc1cc2n(n1)CCCNC2)N1CCSCC1 | -24.7 |
| N#Cc1cccc(N2CCCC3(CCC(=O)N(C4CCCC4)C3)C2)n1 (stereo unspecified) | 18.9 |
| Cc1ccc(C(=O)NCCn2nc(-n3cncn3)ccc2=O)c(C)c1 | 16.5 |
| CC(C)c1cc(O)nc(C2CCCN2C(=O)C(C)(C)C)n1 (stereo unspecified) | 23.2 |
| Cc1c(NC(=O)C(C)N(C)C)c(=O)n(-c2ccccc2)n1C (stereo unspecified) | -45.8 |

| SMILES | INHIBITION [%] |
| --- | --- |
| O=C(c1ccoc1)N1CCC2(CC1)COC(COc1ccccn1)C2 (stereo unspecified) | 73.6 |
| O=C(CC1CC1)N1CC[C@H]2[C@@H]1CCC(=O)N2c1cccnc1 | 58.6 |
| Cc1nc(COCc2cnc3n2CCN(CC2CCC2)C3C)cs1 (stereo unspecified) | 50.2 |
| CCOCC1CN(c2ccc(C)nn2)Cc2nn(CC)cc21 (stereo unspecified) | 63.5 |
| COc1ccccc1C(=O)NC[C@H]1COCc2nc3c(C)cccc3n21 | 50.2 |
| CCCC(=O)N1CCC(c2cc3cccnc3c(O)n2)CC1 | 1.62 |
| CC(C)(C)C(=O)NCC(=O)Nc1cccnc1 | 45.5 |
| CC(=O)NC1CCCN(Cc2ccn(C)c(=O)c2)C1 (stereo unspecified) | -4.4825 |
| Cc1cc(C(=O)N2CCCC(C(=O)c3nccn3C)C2)c(=O)[nH]c1C (stereo unspecified) | 25.9 |
| Cc1cc(CCC(=O)N2CCCC2)nc(C2CCCN2)n1 (stereo unspecified) | 24.8 |
| Cc1nn(C)c(N(C)C)c1CNCC(O)COc1ccc(F)cc1 (stereo unspecified) | 0 |
| Cc1cc(C)n(CC2CN(Cc3nc(C4CC4)no3)CCO2)n1 (stereo unspecified) | -27.8 |
| COCC(=O)N1CCCC2(CCN(c3ccccc3)C2=O)C1 (stereo unspecified) | 71.9 |
| CCN1CCN(C(=O)c2ccc(Cn3ccccc3=O)o2)CC1 | 39.6 |
| COCc1ccc(CN2CCC(O)(Cn3ccc4ncccc43)CC2)o1 | 38.7 |
| CCOc1ncnc2c1CCN(C(=O)c1ccncc1F)CC2 | 54.4 |
| COc1ccc(-c2n[nH]c(C)c2CC(=O)N2CCOCC2)cc1 | 51.3 |
| O=C(c1ccc(-n2cccn2)nc1)N1CCCC(c2cnccn2)C1 (stereo unspecified) | -50.3 |
